# Screening data (PubChem)
# Hits are enriched below; roughly 3.1% of the tested compounds scored in any of these assays.
# Tau fibril ThT: inhibitors of human tau fibril formation, thioflavin T binding; recombinant tau K18 P301L, heparin-induced fibrillization, ThT fluorescence; P10636; 2.1% of 270,000 active; Potency, µM (top dose mostly 57.4 µM), for inactives: at the top dose activity, negative = inhibition, actives largely listed as inhibitors; further: nearly all actives have a fitted effect of over 55% in size
# Target sequence (P10636 561-689 P618L limits assumed): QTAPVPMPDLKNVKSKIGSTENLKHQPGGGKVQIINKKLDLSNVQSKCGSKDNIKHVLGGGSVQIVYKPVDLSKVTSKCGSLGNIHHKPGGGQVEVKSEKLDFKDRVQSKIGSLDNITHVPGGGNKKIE
#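 Using a mix of unlabeled (15 uM) and Alexa 594-labeled (0.24 uM) tau K18 P301L, heparin-triggered fibrillization over 6 hr at 37 C was scored by ThT fluorescence.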
# Tau fluor cs: counter-screen for tau fibril formation inhibitors; AID 1463; 0.93% of 280,000 active; Potency, µM (titrated, usually from 57.7 µM), for inactives: at the highest dose activity change, negative = decrease; tau K18 P301L (four-repeat tau fragment) Alexa594 fluorescence, heparin fibrillization; further: nearly all actives have a fitted effect of over 55% in size
#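 Human K18 P301L tau (15 uM unlabeled plus 0.24 uM Alexa 594-labeled, final) in 100 mM sodium acetate pH 7 was mixed with compound and 20 uM heparin and incubated 6 hr at 37 C.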
# TRb SRC2 PPI: disrupts binding of human TR beta to SRC2; P10828; TRbeta-SRC2 peptide binding, fluorescence polarization; receptor liganded with 1 µM T3; Potency, µM (highest dose often 106 µM), without a hit: at the highest dose activity change, negative = inhibition, actives largely listed as inhibitors; AID 1469; 0.065% of 280,000 active;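 further: plate controls were bound peptide for no effect and peptide without receptor for full effect; nearly all actives have a fitted effect of over 50% in size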
# Target sequence (P10828 whole entry, looked up): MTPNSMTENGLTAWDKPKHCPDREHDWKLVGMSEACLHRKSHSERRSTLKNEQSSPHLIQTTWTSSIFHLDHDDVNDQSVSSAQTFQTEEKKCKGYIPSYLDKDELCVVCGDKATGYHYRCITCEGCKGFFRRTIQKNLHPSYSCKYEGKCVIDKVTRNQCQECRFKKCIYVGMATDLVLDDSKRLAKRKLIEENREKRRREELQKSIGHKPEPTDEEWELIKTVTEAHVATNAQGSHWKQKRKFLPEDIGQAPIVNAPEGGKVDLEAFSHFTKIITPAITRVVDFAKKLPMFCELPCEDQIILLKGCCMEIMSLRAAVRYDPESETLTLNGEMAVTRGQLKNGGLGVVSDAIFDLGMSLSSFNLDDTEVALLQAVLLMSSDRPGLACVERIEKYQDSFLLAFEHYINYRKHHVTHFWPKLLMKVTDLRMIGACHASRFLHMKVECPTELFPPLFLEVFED
#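 Polarization signal, normalized between peptide-alone and full complex controls, measured compound effects on T3-liganded human TRb LBD (0.6 uM) binding 20 nM Texas Red SRC2 peptide after 5 hr.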
# TexasRed fluor: counter-screen for TRb-SRC2 inhibitors: fluorescence interference; Potency, µM (series often up to 106 µM), for the others: top-dose fluorescence change, negative = quenching; 0.29% of 280,000 active; TRb/SRC2 Texas Red total fluorescence interference; AID 1479; active means well fitted curve in either direction with a large enough effect; inconclusive means small, poorly fitted or top-dose-only effect
#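 Flags fluorescent or light-absorbing compounds by total fluorescence, S + 2P, at 555 nm excitation and 632 nm emission. Mixture: 20 nM Texas Red SRC2 peptide, 0.6 uM human TRb LBD, 1 uM T3, 5% DMSO; compound exposure 5 h at ambient temperature.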
# Tau FP inhib: blocks human tau fibril formation measured by polarization. AID 1468. K18 P301L tau heparin fibrillization, Alexa594 FP, 6 h. 0.39% of 280,000 active. Potency, µM (highest dose often 57.7 µM), without a hit: at the top dose activity, negative = inhibition, most hits filed as inhibitors; further: nearly all actives have a fitted effect of over 55% in size
#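 Recombinant K18 P301L […], labeled with Alexa 594 at 0.24 uM over 15 uM unlabeled; heparin inducer 20 uM final; 37 C, 6 hr; FP endpoint.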
# * = called active by the depositor; ? = inconclusive; . = not tested or not shown; ! = a repeat was not active; [ ] = remark or other dose. Unless noted, the call rests on the fitted dose curve; in most records, active means well fitted curve in the direction sought with a large enough effect; inconclusive means small, poorly fitted or top-dose-only effect, or another doubt; inactive means no such curve, though single readings can be large; an effect the other way counts as inactive or inconclusive. Unless noted, on the % scale 0 is the no-effect control and ±100 the full control effect; potency means the concentration at half of the fitted maximal effect.
SMILES,Tau fibril ThT,Tau fluor cs,TRb SRC2 PPI,TexasRed fluor,Tau FP inhib
O=c1[nH]sc2cc(F)ccc12,11µM*,-25%,-6%,-1%,28µM*
Cc1cccn2c(=O)c(/C=C(\C#N)c3nc4ccccc4s3)c(Oc3ccc(F)cc3)nc12,?,-7%,-3%,4%,?
O=C1NC(=O)C(=Cc2ccc(-c3cc(Cl)ccc3[N+](=O)[O-])o2)C(=O)N1,7.9µM*,-26%,5%,-3%,-4%
CCOC(=O)C(SP(=S)(OC)OC)c1ccccc1 (stereo not drawn),.,.,-3%,-4%,.
CCN1CCN(c2ccc(N)cc2)CC1,25µM*,?,-8%,1%,?
CN1c2ccc([N+](=O)[O-])cc2CC2(C(=O)NC(=O)N(c3ccccc3)C2=O)C1c1ccccc1 (stereo not drawn),?,-11%,-7%,-1%,3%
CCOC(=O)C(Cl)Cc1cc(-n2nc(C)n(C(F)F)c2=O)c(F)cc1Cl (stereo not drawn),.,.,-6%[201 µM],0%[201 µM],.
Cn1c(O)c(/C=C/C=Nc2ccccc2)c(=O)n(C)c1=S,?,6.3µM*[fluorescent],0%,-4%,?
O=c1[nH]c(=S)[nH]c(O)c1N=Nc1ccc(S(=O)(=O)N2CCOCC2)cc1,?,-7%,-12%,-8%,-7%
CN1C2CCC1/C(=C/c1ccccn1)C(=O)/C2=C\c1ccccn1,4.5µM*,-1%,-1%,3%,?
CCOP(=S)(OCC)SCCl,.,.,0%[201 µM],-2%[201 µM],.
CCSCc1ccccc1OC(=O)NC,.,.,-3%[201 µM],-2%[201 µM],.
CC(C)c1ccc(N2C(=O)NC(=O)/C(=C/C=C/c3ccco3)C2=O)cc1,14µM*,-29%,11%,10%,14µM*
CC(C)C(=O)OCC(C)(C)C(OC(=O)C(C)C)C(C)C (stereo not drawn),.,.,-3%[201 µM],-1%[201 µM],.
Nc1c(C(=O)Nc2ccc(Br)cc2F)sc2nc3c(cc12)N1CCC3CC1,-9%,?,-2%,10µM*[quencher],-8%
COC(=O)C[C@]1(C(=O)OC)CN(C#N)N(c2ccc(Cl)cc2)C12c1ccccc1-c1ccccc12,14µM*,-20%,-3%,-4%,?
CC1(C)CC(=O)C2=C(C1)OC(N)=C([N+](=O)[O-])C2c1ccc(C#N)s1 (stereo not drawn),8.9µM*,?,-1%,-4%,?
O=C1Nc2ccccc2/C1=C/c1cnc[nH]1,?,0%,-4%,-3%,6%
N/C(=N\N=C/c1ccc(-c2ccc(O)c(C(=O)O)c2)o1)N[N+](=O)[O-],4.5µM*,?,1%,?,-4%
Cc1cc(C=C2C(=O)NC(=S)NC2=O)c(C)n1-c1ccc2c(c1)OCO2,14µM*,?,-9%,28184µM*[quencher],-8%
CN1C(=O)C(=Cc2ccc(N3CCCCCC3)o2)C(=O)N(C)C1=S,13µM*,?,-15%,1%,-4%
ClCc1ccccc1Cl,.,.,2%[201 µM],-1%[201 µM],.
C=C(C)C1CCC(C)=CC1c1c(O)cc(O)cc1CCCCC (stereo not drawn),?,28µM*[quencher],-4%,-2%,8%
N#CSCC(=O)N1c2ccccc2CCc2ccccc21,14µM*,-19%,1%,-2%,?
Cc1ccc(NC(=O)Cn2cc(C(=O)c3ccccc3)c3ccccc32)cc1,5%,?,-15%,0.025µM*[quencher],-19%
SMILES,Tau fibril ThT,Tau fluor cs,TRb SRC2 PPI,TexasRed fluor,Tau FP inhib
CN(C)C1C(=O)C(C(N)=O)=C(O)[C@@]2(O)C(=O)C3=C(O)c4c(O)cccc4[C@@](C)(O)C3[C@H](O)C12 (stereo partly drawn),7.1µM*,?,-5%,?,?
COC(=O)c1ccccc1N=Cc1c(O)[nH]c(=S)[nH]c1=O,-14%,5%,2%,0%,-3%
C=C(C)CN(CC)c1c([N+](=O)[O-])cc(C(F)(F)F)cc1[N+](=O)[O-],.,.,-3%[201 µM],1%[201 µM],.
ClC1=C(Cl)C(Cl)(C2(Cl)C(Cl)=C(Cl)C(Cl)=C2Cl)C(Cl)=C1Cl,.,.,?,32µM*[quencher],.
O=C(NC(=O)c1c(F)cccc1F)Nc1cc(Cl)c(OC(F)(F)C(F)C(F)(F)F)c(Cl)c1F (stereo not drawn),.,.,2%[201 µM],-2%[201 µM],.
CCOP(=S)(OCC)SC(CCl)N1C(=O)c2ccccc2C1=O (stereo not drawn),.,.,-4%[201 µM],-3%[201 µM],.
CCCCCCCCCCCCN(C)C,.,.,6%[201 µM],1%[201 µM],.
Cc1ccccc1C(=O)Nc1cccc(OC(C)C)c1,.,.,-5%[201 µM],-3%[201 µM],.
COc1ccc(OC)c(N2C(=O)NC(=O)/C(=C\c3ccc([N+](=O)[O-])s3)C2=O)c1,11µM*,?,?,16%,?
CN1C(=O)C(=Cc2cc([N+](=O)[O-])ccc2N2CCCCC2)C(=O)N(C)C1=O,-11%,-6%,-5%,1%,-3%
O=S(=O)(O)C(F)(F)C(F)(F)C(F)(F)C(F)(F)C(F)(F)C(F)(F)F,.,.,-3%[201 µM],-3%[201 µM],.
C=C1C(=O)O[C@@H]2C[C@@H](C)[C@H]3C=CC(=O)[C@]3(O)C[C@@H]12,16µM*,-4%,-4%,1%,?
O=C1OC(c2cc(I)c(O)c(I)c2)(c2cc(I)c(O)c(I)c2)c2ccccc21,13µM*,7.1µM*[quencher],13%,?,?
Cc1ccc(N2C(=O)NC(=O)/C(=C/c3ccoc3)C2=O)cc1,.,-14%,3%,25%,-12%
O=c1[nH]c(=S)[nH]c(O)c1N=Nc1ccc(OC(F)F)cc1,4µM*,-4%,4%,-4%,6%
CNC(=O)Oc1cccc(-c2cn3cc(OC(=O)NC)ccc3n2)c1,14µM*,?,?,?,-12%
C=CC(=O)NCO,.,.,-3%[5.17e+03 µM],-2%[5.17e+03 µM],.
CN1CCN(c2ccc(N)c(N3CCN(C)CC3)c2)CC1,28µM*,?,-21%,18%,?
C/C=C(\C)C(=O)O[C@H]1C[C@@H](OC(C)=O)[C@@]2(C(=O)OC)CO[C@H]3[C@@H](O)[C@@](C)([C@]45O[C@@]4(C)[C@H]4C[C@@H]5O[C@@H]5OC=C[C@@]54O)[C@H]4[C@]1(CO[C@]4(O)C(=O)OC)[C@@H]32,.,.,-2%[201 µM],-3%[201 µM],.
CCN(CC)S(=O)(=O)c1cccc(N=Nc2c(O)n(CC)c(=S)n(CC)c2=O)c1,16µM*,?,10%,-1%,9%
O=C(O)C(F)(F)C(F)(F)C(F)(F)C(F)(F)C(F)(F)C(F)(F)C(F)(F)C(F)(F)F,.,.,?,126µM*![quencher],.
N#CC(C#N)=NNc1cccc(Cl)c1,4.5µM*,?,11%,-8%,?
O=[N+]([O-])c1ccc(Sc2nc3ccccc3o2)c([N+](=O)[O-])c1,14µM*,8.9µM*[quencher],-5%,-6%,?
CC(C)NC(=O)N1CC(=O)N(c2cc(Cl)cc(Cl)c2)C1=O,.,.,4%[201 µM],0%[201 µM],.
COC(=O)[C@@H]1[C@@H](C(=O)OC)C2(c3ccccc3-c3ccccc32)N(c2ccc(Cl)cc2)N1C#N,25µM*,-15%,-9%,-4%,?
O=c1[nH]c(=S)[nH]c(O)c1N=Nc1cccc(S(=O)(=O)N2CCOCC2)c1,?,-5%,-1%,-7%,-2%
Cc1ccccc1N1C(=O)CC(=O)NC1=O,16µM*,-28%,5%,1%,?
CCCCCc1cc(O)cc(O)c1,.,.,5%,0%,.
